# Publication PMC4336329 (PLoS ONE, 2015)
# Screen size: about 310,000 compounds; about 2,200 (0.71%) showed an effect of 50% or more. The effect is printed as a negative number. This is one part of a sample in which strong results are shown more often than they occur.
# Target: human ether-à-go-go-related gene (hERG) potassium channel (human, UniProt Q12809)
# Experiment: primary screen, population patch clamp on CHO cells stably expressing hERG; higher = less effect of the substance
# Sequence of human ether-à-go-go-related gene (hERG) potassium channel (Q12809 whole entry, looked up): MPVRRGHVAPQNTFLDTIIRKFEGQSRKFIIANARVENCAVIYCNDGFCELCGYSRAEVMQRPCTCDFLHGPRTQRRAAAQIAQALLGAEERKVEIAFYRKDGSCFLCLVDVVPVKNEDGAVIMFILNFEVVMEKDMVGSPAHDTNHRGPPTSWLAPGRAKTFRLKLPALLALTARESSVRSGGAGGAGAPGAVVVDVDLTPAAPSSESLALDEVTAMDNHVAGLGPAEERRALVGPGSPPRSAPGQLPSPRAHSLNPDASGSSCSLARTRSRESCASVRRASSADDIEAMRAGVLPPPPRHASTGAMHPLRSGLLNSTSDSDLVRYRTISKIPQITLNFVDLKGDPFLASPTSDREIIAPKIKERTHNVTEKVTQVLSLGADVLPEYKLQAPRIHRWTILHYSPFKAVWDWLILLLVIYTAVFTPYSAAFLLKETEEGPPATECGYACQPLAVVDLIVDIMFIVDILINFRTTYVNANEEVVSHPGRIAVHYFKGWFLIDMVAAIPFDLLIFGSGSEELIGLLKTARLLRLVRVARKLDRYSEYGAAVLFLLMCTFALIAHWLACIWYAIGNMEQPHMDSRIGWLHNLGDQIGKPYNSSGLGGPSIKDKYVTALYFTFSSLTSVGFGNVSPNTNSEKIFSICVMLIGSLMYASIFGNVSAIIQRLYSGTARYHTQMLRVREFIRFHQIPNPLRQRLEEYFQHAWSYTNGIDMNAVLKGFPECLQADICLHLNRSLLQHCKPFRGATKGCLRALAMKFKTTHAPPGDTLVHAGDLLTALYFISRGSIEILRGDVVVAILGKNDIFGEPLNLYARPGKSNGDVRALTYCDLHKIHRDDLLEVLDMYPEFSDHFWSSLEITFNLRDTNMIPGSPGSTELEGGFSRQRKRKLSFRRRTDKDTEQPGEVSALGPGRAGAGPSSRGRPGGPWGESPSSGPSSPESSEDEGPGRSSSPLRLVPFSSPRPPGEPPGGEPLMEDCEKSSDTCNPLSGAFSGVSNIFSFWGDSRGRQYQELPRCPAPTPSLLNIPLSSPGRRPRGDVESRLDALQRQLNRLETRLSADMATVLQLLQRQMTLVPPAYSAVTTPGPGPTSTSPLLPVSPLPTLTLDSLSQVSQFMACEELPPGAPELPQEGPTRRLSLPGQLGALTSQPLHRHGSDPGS
row,SMILES,"hERG current change (%, negative = inhibition) at 1uM"
1,CCn1cc(C(=O)NCCCN2CCCC(C)C2)c(=O)c2cc(S(=O)(=O)N3CCc4ccccc4C3)ccc21 (stereo not shown),-64.2%
2,Cn1c(=O)c2c(nc(SCCN3CCCCC3)n2Cc2ccccc2)n(C)c1=O,-66%
3,COc1ccc(CC(=O)Oc2cc(C)[nH]c(=O)c2[N+](=O)[O-])cc1,4.19%
4,CCCOc1ccc(C2=CSC3=NCCN23)cc1Cl,-23.5%
5,CCn1cc(CNC(=O)c2ccc3nc(Cc4ccccc4F)oc3c2)cn1,11.3%
6,Cc1ccccc1S(=O)Cc1ccc(C(=O)NCCN2CCOCC2)o1 (stereo not shown),25.5%
7,O=C1CC(N2CCC(n3c(=O)[nH]c4ccccc43)CC2)C(=O)N1c1ccc(F)cc1 (stereo not shown),7.15%
8,Cl.c1ccc(CN2C3=NCCCN3c3ccccc32)cc1,-29%
9,O=C(CSc1n[nH]c(-c2cccnc2)n1)Nc1ccccc1[N+](=O)[O-],11.9%
10,O=C(NC1CCCCC1)N(C1=NCCCCC1)c1ccc(Br)cc1,13.1%
11,COCCCn1c(Cc2csc(Nc3cccc(Cl)c3)n2)nnc1SCC(=O)OC1CCCCC1,-0.506%
12,Cc1[nH]n(-c2ccc([N+](=O)[O-])cc2)c(=O)c1C=NCCN1CCN(C(=O)c2cccc(F)c2)CC1,-78%
13,Brc1ccc(CN2C3=NCCCN3c3ccccc32)cc1.Cl,-55.6%
14,CCCc1[nH]n(-c2nc3ccccc3s2)c(=O)c1C=NCCCN(CC)CC,-57.6%
15,CN1CCN(C(=O)/C(=C\c2cccs2)NC(=O)c2ccco2)CC1,-65.2%
16,Cc1cc(NC(=O)CCC(=O)N(Cc2cccnc2)C(C(=O)NC(C)(C)C)c2ccccc2Cl)no1 (stereo not shown),14.7%
17,Cc1ccc(-c2csc(N(CCCN3CCOCC3)C(=O)c3ccco3)n2)cc1.Cl,-4.11%
18,Cc1nn(C)c(=O)c(N)c1-c1cc(-c2ccc(Cl)c(Cl)c2)n[nH]1,12.9%
19,Cc1cc(C(=O)NC2CCCc3c2cnn3-c2ccc(C(C)(C)C)cc2)nn1C (stereo not shown),16.5%
20,CCCCN(C)C(=O)c1nc2ccccn2c1CN1CCN(C/C=C/c2ccccc2)CC1,-80.8%
21,CCCC(c1nnnn1C1CCCCC1)N1CCN(C2CCCC2)CC1.Cl (stereo not shown),-16.6%
22,COc1ccc(OCC(=O)N/N=C(\C)CC(=O)Nc2ccc(OC)cc2[N+](=O)[O-])cc1,-61.8%

row,SMILES,"hERG current change (%, negative = inhibition) at 1uM"
1,COc1ccc(/C=N/NC(=O)c2ccncc2)cc1CN1CCN(c2ccc(F)cc2)CC1,-54.2%
2,Cc1ccc(CN(c2ccc(C(=O)NCc3cccnc3)cc2)S(C)(=O)=O)cc1,1.51%
3,Cc1ccc(-n2nc(C(=O)O)cc2-c2ccc(Cl)cc2)cc1,8.61%
4,Cc1ccc(S(=O)(=O)N2CCN(C(=O)CN3CCCSc4ccccc43)CC2)cc1,3.85%
5,Cc1cc(C[n+]2ccsc2N)c2ncccc2c1.[Br-],-20.1%
6,CCOC(=O)C1CCN(C(=O)Nc2ccc3snnc3c2)CC1,3.17%
7,Cc1nc2cc(C(F)(F)F)ccc2n1C1CCN(Cc2nnnn2Cc2cccs2)CC1,-2.78%
8,CCCc1[nH]n(-c2ccc([N+](=O)[O-])cc2)c(=O)c1C=NCCCn1ccnc1,-50.1%
9,O=C(CSc1nc2ccccc2c(=O)n1Cc1ccco1)NCc1ccco1,-40.8%
10,CCSc1nnc(NC(=O)Nc2cccc(C)c2)s1,12.2%
11,Cc1ccc(NC(=O)C(c2ccccc2)N2CCN(CC(=O)N3CCOCC3)CC2)cc1 (stereo not shown),-8.48%
12,N=c1c(S(=O)(=O)c2ccccc2)cc2c(=O)n3ccccc3nc2n1Cc1cccnc1,6.5%
13,O=C(NNC(=O)c1sc2cccc(Cl)c2c1Cl)Nc1ccccc1,13.9%
14,Cn1cc(CN2CCC(n3nccc3NC(=O)c3ccccc3Cl)CC2)cn1,-4.32%
15,O=C(C1CCC(=O)N1Cc1cccnc1)N1CCN(c2ccc(F)cc2)CC1 (stereo not shown),10.5%
16,CCOc1ccccc1NC(=O)C(OC(=O)c1ccccc1O)c1ccccc1 (stereo not shown),-2.03%
17,[O-][n+]1onc2c3cc(-c4ccccc4)nnc3ccc21,1.69%
18,O=C(Nc1nnc(-c2ccccc2)s1)c1ccccc1F,13.3%
19,CC[N+](C)(C)CCN(Cc1ccc(Cl)cc1)c1ccccn1.[Br-],-33.2%
20,OC(CN1C2=NCCN2c2ccccc21)c1ccc(Br)cc1 (stereo not shown),-63%
21,O=C(COC(=O)CCCOc1ccc(Cl)cc1Cl)NCc1ccccc1,1.55%
22,Br.O=C(CN1C2=NCCCN2c2ccccc21)c1cccc(Br)c1,-28.6%

row,SMILES,"hERG current change (%, negative = inhibition) at 1uM"
1,Cc1ccccc1N1CCN(CCCN2C(=O)CC(=C(c3ccccc3)c3ccccc3)C2=O)CC1,3.79%
2,O=C1C(=O)N(CCN2CCOCC2)C(c2cccc(Cl)c2)/C1=C(\O)c1ccc2c(c1)OCCO2 (stereo not shown),2.15%
3,CCN1CCCC1Cn1cnc2c([nH]c3cc(OC)ccc32)c1=O (stereo not shown),-53.5%
4,COCCn1c(SCC(=O)N2CCOCC2)nc2ccccc2c1=O,5.32%
5,COc1ccc(CN2CCN(Cc3ccc(C(F)(F)F)cc3)CC2)cc1.O=C(O)C(=O)O,-24.5%
6,CCCn1cc(CN2CCCC(C(=O)c3cccc(OC)c3)C2)c(C)n1 (stereo not shown),-14.5%
7,Cl.N=c1n(CCN2CCCCC2)c2ccccc2n1CC(O)c1ccco1 (stereo not shown),-4.15%
8,Cc1ccc(NC(=O)NCCCCc2ccccc2)cc1,14.4%
9,CN(CC1CCCN(CCc2ccc(Cl)cc2)C1)C(=O)c1ccoc1 (stereo not shown),-85.3%
10,Cc1nc2nc(-c3ccc(Cl)cc3)nn2c(C)c1Cl,13.4%
11,Cc1cccnc1NC(=S)NCCc1ccccc1,-3.36%
12,O=C(CCCNC(=O)/C(=C/c1ccc(Br)cc1)NC(=O)c1ccccc1)OCc1ccccc1,-2.58%
13,Nc1nc(CN2CCN(C(c3ccccc3)c3ccccc3)CC2)nc(Nc2ccccc2)n1,10.2%
14,O=C(C1CC(=O)N(c2ccccc2)C1)N1CCN(c2ccc(F)cc2)CC1 (stereo not shown),-8.63%
15,O=C(N/N=C/c1ccc(OC2CSC2)cc1)c1ccccc1,-0.636%
16,COc1ccc(N2CCN(CC(O)COc3cc(C)cc(C)c3)CC2)cc1.Cl (stereo not shown),-17.5%
17,COc1ccc(N(C(=O)/C=C/c2ccccc2)C2=CC3CCC(C2)N3C)cc1.Cl (stereo not shown),-70.3%
18,COc1ccc(/C=C2/C(=O)NC(=O)N(c3ccc(C)c(C)c3)C2=O)cc1CN1C(=O)c2ccccc2C1=O,-3.04%
19,Cc1ccc(NC(=O)Cn2cccc2C2=NC(c3ccccc3)CO2)c(C)c1 (stereo not shown),3.9%
20,C=CCn1c(SCC(=O)Nc2cccnc2Cl)nnc1-c1ccc(C(C)(C)C)cc1,9.68%
21,O=[N+]([O-])c1cc2c(cc1CN1CCN(c3ccc(F)cc3)CC1)OCO2,7.89%
22,COCCn1c(C)cc(C(=O)CSc2nnnn2C2CCCC2)c1C,-58.4%

row,SMILES,"hERG current change (%, negative = inhibition) at 1uM"
1,CC(C)c1ccc(/C=C(\NC(=O)c2ccccc2)C(=O)NCCCn2ccnc2)cc1,-63.2%
2,COc1ccc2c(c1)C=C(C(=O)OCc1cccnc1)CO2,10.4%
3,NC(=O)c1cc(S(=O)(=O)N2CCN(c3cccc(Cl)c3)CC2)cs1,18.9%
4,CC(C)(C)OC(=O)N/N=C\c1ccc(OC(=O)c2cccs2)cc1,9.49%
5,Cc1ccc(S(=O)(=O)NCCC(=O)OCC(=O)N(Cc2ccccc2)C(C)(C)C)cc1C,-0.298%
6,COc1ccc(CN2CCN(c3ccccc3F)CC2)c(OC)c1,-57.8%
7,COc1ccc(CN2CCOCCOCCOCC2)cc1,-21.8%
8,CC(=O)N/N=C/c1cc(C)n(-c2ccc(Br)cc2)c1C,1.14%
9,Cc1ccccc1OCC(O)CN1CCC(C)CC1.Cl (stereo not shown),-6.73%
10,Cc1ccccc1NC(=O)CSC(N)=O,24%
11,OC1CCC(NC(=S)Nc2ccc(SC(F)F)cc2)CC1 (stereo not shown),6.06%
12,O=C(c1ccc(C(F)(F)F)cc1)N1CCCCC1,-4.21%
13,CCCNC(=O)N1[C@H]2CC[C@@H]1C(C(=O)OC)=C(c1ccc3ccccc3c1)C2,4.04%
14,CC1CN(CCCOc2ccc([N+](=O)[O-])cc2)CC(C)O1.O=C(O)C(=O)O (stereo not shown),-59.6%
15,CCC(=O)N1CCN(c2nc(-c3ccc(Cl)cc3)cs2)CC1,9.84%
16,CC(C)=CCCC(C)CN1CCC(n2nccc2NC(=O)C2CCCC2)CC1 (stereo not shown),-50.3%
17,COc1ccc(N2CCN(C(C)C(=O)N(C)Cc3ccccc3)CC2)cc1 (stereo not shown),-10%
18,O=C(Oc1cccc2cccnc12)c1cccc(N2C(=O)C3C4CCC(C4)C3C2=O)c1 (stereo not shown),3.55%
19,Cc1ccc(F)cc1NC(=O)CN1CCN(Cc2ccccc2)CC1,-16.8%
